Some test systems named below: SR leukemia; RPMI-8226 leukemia; OVCAR-8 ovarian; OVCAR-5 ovarian; OVCAR-4 ovarian; SK-OV-3 ovarian; OVCAR-3 ovarian; HS 578T breast; NCI/ADR-RES ovarian; T-47D breast; BT-549 breast; MDA-MB-435 melanoma; SW-620 colon; MCF7 breast; HCT-116 colon; HCC-2998 colon; KM12 colon; MDA-MB-468 breast; IGROV1 ovarian.
Common to all, as to experiment: NCI-60 one-dose screen, 48 h (100 = growth as untreated, 0 = no growth, -100 = all killed)
Holding throughout (details): 10 µM unless noted

About 83,000 compounds went through this panel and 20% of them were active in at least one assay; those are over-represented in the sample as a whole.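 Step 1: grow cells in 96-well plates. Step 2: add test compound at a single concentration. Step 3: incubate 48 h. Step 4: record percent growth.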 A number with no mark means an inactive call. Active and inactive are the calls of the source. The calls were made as follows: active = growth percent below 10; inactive = the rest.

Regarding `COc1ccc(C(=O)/C=C/c2ccc(Oc3nc(Nc4ccc(F)cc4)nc(N(C)C)n3)c(OC)c2)cc1`, the growth was 12.2% in the assay on SR leukemia; 4.01% (active) in the assay on RPMI-8226 leukemia; 37.9% with OVCAR-8 ovarian; 82.6% with OVCAR-5 ovarian; 43.5% in the assay on OVCAR-4 ovarian; 94.4% in the assay on SK-OV-3 ovarian. Moreover, the growth was 57.2% with OVCAR-3 ovarian; 58.3% with HS 578T breast; 40% in the assay on NCI/ADR-RES ovarian; 19.7% in the assay with T-47D breast; -4.17% (active) in the assay with BT-549 breast; 51.4% with MDA-MB-435 melanoma. In addition, the growth in the assay on SW-620 colon is 12.4%; in the assay on MCF7 breast, 15.6%; in the assay with HCT-116 colon it was 0.959% (active); with HCC-2998 colon, 100%; in the assay with KM12 colon, 70.2%; in the assay on MDA-MB-468 breast it was 40.6%.
For the compound `C=C1CC[C@@H]2[C@]3(C)COC(c4cn[nH]c4-c4ccc(C)cc4)O[C@@H]3CC[C@@]2(C)[C@@H]1C/C=C1/C(=O)OCC1O` (some centres undefined), the growth in the assay with SR leukemia is -25% (active); with RPMI-8226 leukemia, -25.2% (active); in the assay with OVCAR-8 ovarian, -21.7% (active); in the assay with OVCAR-5 ovarian, 20.4%; in the assay on OVCAR-4 ovarian it was 31.9%; with SK-OV-3 ovarian, 79.9%. The growth with IGROV1 ovarian is 24%; in the assay on OVCAR-3 ovarian it was -23.1% (active); with NCI/ADR-RES ovarian, -41.8% (active); with T-47D breast, 39.4%; with BT-549 breast, -30.5% (active); in the assay with MDA-MB-435 melanoma, -16.6% (active). Also, the growth in the assay with MCF7 breast is 8.74% (active); in the assay on HCT-116 colon, -68.5% (active); with HCC-2998 colon it was 2.89% (active); in the assay on KM12 colon it was 39.3%; with MDA-MB-468 breast, -49.3% (active).
Turning to `O=c1onc(-c2cc3ccccc3nc2Cl)n1-c1cccc2ccccc12`, the growth in the assay on SR leukemia was 16.8%; in the assay with RPMI-8226 leukemia, 40.6%; in the assay with OVCAR-8 ovarian, 51.4%; in the assay on OVCAR-5 ovarian, 94.8%; with OVCAR-4 ovarian it was 38.6%; in the assay on SK-OV-3 ovarian it was 34.4%. In addition, the growth was 64% in the assay with OVCAR-3 ovarian; 30% with HS 578T breast; 15.2% with NCI/ADR-RES ovarian; 3.09% (active) in the assay with T-47D breast; 28.5% with BT-549 breast; -11.8% (active) with MDA-MB-435 melanoma. The growth in the assay with SW-620 colon was 29.7%; with MCF7 breast it was 21.4%; in the assay on HCT-116 colon, 40.2%; with HCC-2998 colon it was 71.1%; with KM12 colon, 44.2%; in the assay on MDA-MB-468 breast, -25.2% (active).
As to `O=C(O)c1cccc(-c2ccc(/C=N/NC(=O)c3[nH]c4ccc(Br)cc4c3-c3ccccc3)s2)c1`, the growth with SR leukemia was 24.1%; with RPMI-8226 leukemia it was 54.2%; with OVCAR-8 ovarian it was 44.9%; in the assay with OVCAR-5 ovarian, 112%; in the assay on OVCAR-4 ovarian it was 42%; in the assay with SK-OV-3 ovarian it was 103%. Further, the growth with IGROV1 ovarian is 37.9%; in the assay with OVCAR-3 ovarian, 22.3%; in the assay with NCI/ADR-RES ovarian it was -22.5% (active); in the assay with T-47D breast, 54.5%; with BT-549 breast it was 49.3%; in the assay on MDA-MB-435 melanoma it was 10.4%. Besides, the growth is 13.7% in the assay with MCF7 breast; 31.5% in the assay with HCT-116 colon; 49.9% with HCC-2998 colon; 21.6% in the assay with KM12 colon; 15.7% in the assay with MDA-MB-468 breast.
Turning to `COc1cc(-c2nc3cc(Cl)c(Cl)cc3[nH]2)ccc1OCc1nnc(-c2cccs2)o1`, the growth in the assay on SR leukemia is 31.1%; in the assay on RPMI-8226 leukemia, 59.2%; in the assay on OVCAR-8 ovarian, 38%; in the assay with OVCAR-5 ovarian it was 83.3%; in the assay with OVCAR-4 ovarian, 40.8%; in the assay on SK-OV-3 ovarian, 47.8%. The growth was 91.2% in the assay with OVCAR-3 ovarian; 63.9% in the assay on HS 578T breast; 39.5% in the assay on NCI/ADR-RES ovarian; 84% in the assay with T-47D breast; 28.1% with BT-549 breast; 55.2% in the assay on MDA-MB-435 melanoma. The growth with SW-620 colon was 33%; in the assay with MCF7 breast, 3.79% (active); in the assay on HCT-116 colon it was 29%; in the assay on HCC-2998 colon, 43.9%; in the assay on KM12 colon it was 71.5%; with MDA-MB-468 breast it was 46.4%.
As to `CCOc1ccc(-c2c(C#N)c(-c3ccc(Cl)cc3)nc3n[nH]c(-c4ccc(Cl)cc4)c23)cc1OC`, the growth is 18.8% with SR leukemia; 17.3% in the assay with RPMI-8226 leukemia; 79.3% with OVCAR-8 ovarian; 72.2% in the assay with OVCAR-5 ovarian; 51.2% in the assay with OVCAR-4 ovarian; 63.4% in the assay with SK-OV-3 ovarian. Also, the growth in the assay with IGROV1 ovarian is 62.9%; with OVCAR-3 ovarian, 67.5%; in the assay on NCI/ADR-RES ovarian it was 62%; with T-47D breast, 25.1%; in the assay on BT-549 breast, 67.6%; in the assay with MDA-MB-435 melanoma, 56.8%. Also, the growth is 26.2% in the assay on MCF7 breast; 31.4% in the assay with HCT-116 colon; 53.4% in the assay with HCC-2998 colon; 30.2% in the assay on KM12 colon; 50.5% with MDA-MB-468 breast.
On to `O=C(/C=C/c1ccc(-c2ccccc2)cc1)c1nc2ccccc2n1Cc1ccc(Br)cc1`, for which the growth is 2.11% (active) in the assay with SR leukemia; 14.1% with RPMI-8226 leukemia; 43.9% in the assay on OVCAR-8 ovarian; 74.7% in the assay on OVCAR-5 ovarian; 50% with OVCAR-4 ovarian; 85.3% in the assay on SK-OV-3 ovarian. The growth in the assay on IGROV1 ovarian was 63.6%; in the assay with OVCAR-3 ovarian, 45%; in the assay with NCI/ADR-RES ovarian, 47.1%; with T-47D breast, 7.98% (active); in the assay with BT-549 breast, 41.7%; in the assay with MDA-MB-435 melanoma it was 61.9%. In addition, the growth is 21.3% in the assay on MCF7 breast; 24% in the assay with HCT-116 colon; 62.6% in the assay on HCC-2998 colon; 74.3% in the assay with KM12 colon; 49.6% with MDA-MB-468 breast.
On to `Cc1ncsc1-c1ccc(CNC(=O)[C@@H]2C[C@@H](O)CN2C(=O)[C@@H](NC(=O)C2(F)CC2)C(C)(C)C)c(OCCOCCOCCOCCOc2nc(Nc3cc(S(C)(=O)=O)ccc3N[C@@H](c3cccc4c3OC(F)(F)O4)c3ncccc3Cl)nc(N3CCNCC3)n2)c1`, for which the growth in the assay on SR leukemia was 26.3%; with RPMI-8226 leukemia, 13.6%; with OVCAR-8 ovarian, 98.4%; with OVCAR-5 ovarian, 99%; with OVCAR-4 ovarian, 91.6%; with SK-OV-3 ovarian, 111%. The growth in the assay with IGROV1 ovarian was 72.2%; in the assay with OVCAR-3 ovarian it was 89.1%; with NCI/ADR-RES ovarian it was 103%; in the assay on T-47D breast, 76.6%; in the assay with BT-549 breast, -34.3% (active); in the assay with MDA-MB-435 melanoma, 86.9%. Further, the growth was 5.45% (active) in the assay on MCF7 breast; 69.5% with HCT-116 colon; 71.2% with HCC-2998 colon; 71.2% in the assay with KM12 colon; -19.8% (active) in the assay with MDA-MB-468 breast.

For the origin of these results see PubChem BioAssay (NCI).
